Bioassay records as filed in PubChem BioAssay.
The list is not random: actives were taken first. Their share in the collection is about 0.44%.
EPAC2 antagonist = qHTS for Antagonist of cAMP-regulated guanine nucleotide exchange factor 2 (EPAC2): primary screen; EPAC2 GEF exchange of Rap1B-BODIPY-GDP, fluorescence; Potency, µM (top dose mostly 114 µM), for inactives: top-dose activity, negative = inhibition, hits mostly inhibitors; Rap guanine nucleotide exchange factor 4 (Homo sapiens), Q8WZA2; AID 720708, 2013; 0.18% of 360,000 active; further: on the % scale 0 is the no-effect control and ±100 the full control effect; nearly all actives have a fitted effect of over 45% in size
EPAC1 antagonist = qHTS for Antagonist of cAMP-regulated guanine nucleotide exchange factor 3 (EPAC1): primary screen; Rap guanine nucleotide exchange factor 3 (Homo sapiens), O95398; EPAC1 GEF assay, Rap1b-BODIPY-GDP exchange fluorescence; Potency, µM (doses to about 115 µM), without a hit: top-dose activity change, negative = inhibition, most hits filed as inhibitors; 0.14% of 360,000 active;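 further: plate controls were vehicle for no effect and positive control for full effect; nearly all actives have a fitted effect of over 50% in size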
EPAC2 agonist = qHTS for Agonist of cAMP-regulated guanine nucleotide exchange factor 4 (EPAC2): primary screen; Rap guanine nucleotide exchange factor 4 (Homo sapiens), Q8WZA2; EPAC2 activation, biochemical qHTS; response scale: 100% = 6.5 mM cAMP response; Potency, µM (doses to about 154 µM), inactives show at the highest dose activation, most hits filed as activators; 0.079% of 360,000 active; AID 720711, 2013; further: nearly all actives have a fitted effect of over 50% in size
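Nucleotide exchange monitored as fluorescence drop when BODIPY-GDP leaves Rap1B. Reaction: 100 nM EPAC2, 250 nM RAP1B-BODIPY-GDP, 50 uM GDP, room temperature, kinetic read over 30 min. Activity expressed relative to 6.5 mM cAMP.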
USP1-UAF1 inh = Inhibitors of USP1/UAF1: Primary Screen; Ubiquitin carboxyl-terminal hydrolase 1 (Homo sapiens), O94782; recombinant USP1/UAF1, Ub-Rhodamine cleavage fluorescence; Potency, µM (highest dose often 57.1 µM), inactives show at the top dose activity change, negative = inhibition, hits mostly inhibitors; 0.23% of 390,000 active; further: on the % scale 0 is the no-effect control and ±100 the full control effect; nearly all actives have a fitted effect of over 60% in size
Target sequence (O94782 whole entry, looked up): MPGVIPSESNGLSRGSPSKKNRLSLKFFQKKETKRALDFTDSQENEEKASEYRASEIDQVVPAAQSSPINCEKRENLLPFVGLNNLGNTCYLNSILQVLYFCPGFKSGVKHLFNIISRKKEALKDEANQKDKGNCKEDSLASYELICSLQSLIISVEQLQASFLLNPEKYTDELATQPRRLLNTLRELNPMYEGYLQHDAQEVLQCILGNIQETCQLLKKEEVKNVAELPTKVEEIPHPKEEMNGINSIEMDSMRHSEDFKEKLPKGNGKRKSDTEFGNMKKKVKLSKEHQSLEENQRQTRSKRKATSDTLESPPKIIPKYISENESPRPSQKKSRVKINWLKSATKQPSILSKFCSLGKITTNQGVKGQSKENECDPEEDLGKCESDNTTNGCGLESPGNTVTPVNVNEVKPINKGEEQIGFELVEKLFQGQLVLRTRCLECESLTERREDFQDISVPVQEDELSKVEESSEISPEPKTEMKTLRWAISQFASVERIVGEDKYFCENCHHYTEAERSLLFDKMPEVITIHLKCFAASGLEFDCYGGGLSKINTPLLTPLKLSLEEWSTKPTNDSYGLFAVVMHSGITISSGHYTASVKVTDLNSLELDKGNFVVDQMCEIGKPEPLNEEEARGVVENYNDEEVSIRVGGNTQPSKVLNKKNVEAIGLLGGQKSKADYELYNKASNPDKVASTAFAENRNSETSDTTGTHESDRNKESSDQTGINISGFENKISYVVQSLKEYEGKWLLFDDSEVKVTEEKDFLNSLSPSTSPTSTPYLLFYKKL
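1 nM enzyme complex + cpd, 15 min RT; start with Ub-Rho 150nM final; kinetic fluorescence ex 480/em 540, 6 reads q60 s. Buffer 50mM HEPES pH 7.8, 0.5mM EDTA, 0.1 mg/ml BSA, 1mM TCEP, 0.01% Tween-20.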
EPAC1 ag = qHTS for Agonist of cAMP-regulated guanine nucleotide exchange factor 3 (EPAC1): primary screen | Rap guanine nucleotide exchange factor 3 (Homo sapiens), O95398 | EPAC1 agonist qHTS, biochemical assay; response scale: 100% = response to 6.5 mM cAMP | Potency, µM (highest dose often 154 µM), for the others: at the highest dose activation, actives largely listed as activators | 0.073% of 360,000 active | AID 720707, 2013; further: nearly all actives have a fitted effect of over 60% in size
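EPAC1 100 nM, Rap1B–BODIPY-GDP 250 nM, unlabeled GDP 50 uM; compound titration; 5 min RT; kinetic read ex480/em540 at 5-min intervals ×30 min; data normalized to 6.5 mM cAMP agonist control.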
Numbers without * were called inactive; i = inactive; ? = inconclusive; . = not tested or not shown; [ ] = dose if it differs, or a comment. The call rests on the fitted dose curve; in most records, active means well fitted curve in the direction sought with a large enough effect; inconclusive means small, poorly fitted or top-dose-only effect, or another doubt; inactive means no such curve, though single readings can be large; an effect the other way counts as inactive or inconclusive. Potency means the concentration at half of the fitted maximal effect.

SMILES	EPAC2 antagonist	EPAC1 antagonist	EPAC2 agonist	USP1-UAF1 inh	EPAC1 ag
COc1cc(S(=O)(=O)Nc2c(C)cc(C)cc2C)ccc1Cl	3%	-1%	-12%	-9%	-3%
COCCN(CCOC)Cc1c(O)ccc2c1O/C(=C\c1ccc(C)o1)C2=O	95%	116%	15%	32µM*	?
CCN1C/C(=C/c2ccc(N3CCOCC3)cc2)C(=O)/C(=C/c2ccc(N3CCOCC3)cc2)C1	135%	39%	89µM*	?	63µM*
COc1ccc(/C=C2/C(=O)N(CC3CCCO3)C(=S)N2C)c(OC)c1 (stereo not drawn)	451%	50µM*	i	56%	-285%
O=Cc1ccc(-c2ccccc2C(=O)O)o1	2%	6%	2%	?	-3%
CC1=C(SCc2ccccc2)C(=O)c2ccccc2C1=O	?	?	26%	16µM*	-3%
O=C1/C(=C/c2cccs2)CCC/C1=C\c1cccs1	-3%	-8%	7%	-7%	16%
C[C@H]1CN([C@@H](C)CO)C(=O)CCCn2nncc2CO[C@H]1CN(C)S(=O)(=O)c1ccc(C#N)cc1	4%	11%	11%	-14%	-6%
Cc1ccc(CN(C)C(=O)c2c(C)nn(-c3ccccc3)c2C)cc1	-4%	-6%	5%	-23%	-1%
O=C(c1ccc(O)c(Cl)c1)N1CCN(S(=O)(=O)c2ccccc2)CC1	2%	-1%	-3%	-5%	-6%
COc1cc(/C=C2/C(=O)c3cccc([N+](=O)[O-])c3C2=O)c(Br)cc1O	-5%	40µM*	-3%	?	-3%
O=C(N/N=C/c1ccc(Sc2ccccn2)o1)c1cc2ccccc2cc1O	1%	56µM*	1%	?	1%
CS(=O)(=O)Oc1ccc2c(c1)O/C(=C\C=C\c1ccccc1)C2=O	-3%	-23%	6%	-19%	-24%
CN(C)c1nc(OCCNC(=O)Nc2ccccc2)nc(N(C)C)n1	0%	9%	10µM*	-22%	-6%
N=C(N)c1ccc(N=Nc2c(O)ccc3c2[nH]c2ccccc23)cc1	50µM*	40µM*	?	?	?
CCCCCc1c2c(cc(O)c1C(=O)O)OC(=O)c1c(cc(OC)cc1C(=O)CCCC)O2	50µM*	50µM*	-6%	?	-11%
CN(C)CCCN1C(=O)c2cccc3c(Br)ccc(c23)C1=O	1%	8%	1%	-28%	3%
Cc1ccc(S(=O)(=O)/N=C2\C(=O)c3ccccc3C([O-])=C2n2cc[n+](CCC(C)C)c2)cc1	8%	-5%	-7%	?	-1%
O=C1S/C(=C\c2ccc(N3CCOCC3)o2)C(=O)N1Cc1c(F)cccc1Cl	16%	16%	14%	4µM*	1%
COc1ccc(-c2cc(C(=O)NCC(c3ccco3)N(C)C)c3ccccc3n2)cc1OC (stereo not drawn)	4%	13%	2%	-18%	-3%
O=C(Nc1cc(S(=O)(=O)N2CCCCC2)ccc1Cl)c1ccccc1NS(=O)(=O)c1ccc(F)cc1	-17%	50µM*	-10%	-17%	0%
COc1cc(NCCCCCCN)c2ncccc2c1OC	-23%	-10%	14%	8.9µM*	8%
